# From PubChem BioAssay
# Sm TGR block: inhibitors of Schistosoma mansoni thioredoxin glutathione reductase; AID 485364; Potency, µM (doses to about 114 µM), inactives show at the highest dose activity change, negative = inhibition, most hits filed as inhibitors; purified TGR, DTNB reduction, TNB absorbance 405 nm; 360,000 tested, 3% active; note: % is set by controls: 0 for no effect and ±100 for the full control effect; nearly all actives have a fitted effect of over 60% in size
#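 First, TGR (20 nM dispensed) and NADPH were mixed with compound. Second, a 15 min room-temperature incubation followed. Third, further NADPH and then DTNB were added to start the reaction. Finally, TNB absorbance was monitored kinetically.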
# AmpC no deterg: AmpC beta-lactamase inhibition without detergent; AmpC nitrocefin hydrolysis, absorbance 480 nm, 0.0001% Triton; Potency, µM (doses to about 57.1 µM), for the others: at the top dose activity change, negative = inhibition, most hits filed as inhibitors; 330,000 tested, 0.52% active; AID 485341;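 note: plate controls were no compound for no effect and no enzyme for full effect; nearly all actives have a fitted effect of over 20% in size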
# Target sequence (P00811 whole entry, looked up): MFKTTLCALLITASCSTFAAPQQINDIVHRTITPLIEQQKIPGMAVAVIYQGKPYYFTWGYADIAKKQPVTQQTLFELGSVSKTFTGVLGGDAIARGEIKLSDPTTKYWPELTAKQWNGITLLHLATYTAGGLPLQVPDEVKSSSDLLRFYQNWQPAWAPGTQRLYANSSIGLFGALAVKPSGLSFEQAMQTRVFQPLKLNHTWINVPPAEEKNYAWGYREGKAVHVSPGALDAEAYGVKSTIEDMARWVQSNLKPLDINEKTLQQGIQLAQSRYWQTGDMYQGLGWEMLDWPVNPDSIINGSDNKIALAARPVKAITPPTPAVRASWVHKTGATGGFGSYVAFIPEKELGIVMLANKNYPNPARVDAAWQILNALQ
#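 20 mM phosphate pH 7.0 + 0.01% (detergent screen) or 0.0001% Triton X-100; 5.3 nM AmpC reagent; cpd preinc 15 min RT; nitrocefin (800 uM stock) to start; A480 q20 s × 4 min; Activity was normalised to no-enzyme and no-compound control wells.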
# Pf growth 48h: P. falciparum growth inhibition at 48 hours (one generation); P. falciparum luciferase growth in erythrocytes, 48 h; Potency, µM (highest dose often 28.7 µM), for inactives: at the top dose activity change, negative = inhibition, usual class: inhibitors; 310,000 tested, 5.9% active; note: % is set by controls: 0 for no effect and ±100 for the full control effect
#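 Luciferase-expressing parasites in RBCs, 2% Hct / 0.1% parasitemia final; RPMI 1640 + 0.5% Albumax; 37 C, 5% CO2, one generation; luminescence read-out, lower signal = inhibition.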
# AmpC detergent: inhibitors of E. coli AmpC beta-lactamase with detergent; 370,000 tested, 0.041% active; Potency, µM (doses to about 114 µM), for the others: at the top dose activity change, negative = inhibition, usual class: inhibitors; P00811; AmpC hydrolysis of nitrocefin, absorbance 480 nm, 0.01% Triton;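 note: 0% = no-compound wells and -100% = no-enzyme wells; nearly all actives have a fitted effect of over 25% in size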
#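 AmpC (5.3 nM in the dispensed reagent) in 20 mM phosphate pH 7.0 with 0.01% (detergent screen) or 0.0001% Triton X-100 was preincubated with compounds for 15 min at room temperature. Nitrocefin was then added from an 800 uM solution, and hydrolysis was followed at 480 nm.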
# Pf growth 96h: inhibits malaria parasite growth, 96 h. P. falciparum luciferase reporter growth, 96 h. Potency, µM (highest dose often 28.7 µM), inactives show top-dose activity change, negative = inhibition, hits mostly inhibitors. 320,000 tested, 6.9% active. AID 504834; note: % is set by controls: 0 for no effect and ±100 for the full control effect
#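 Two-generation exposure (96 h) targets delayed-death phenotype. Reporter parasites carrying integrated firefly luciferase, in red cells at 2% hematocrit and 0.05% parasitemia final, kept at 37 C, 5% CO2; luminescence loss indicates inhibition.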
# SARS PLP yeast: inhibitors of SARS-CoV papain-like protease in yeast; 330,000 tested, 0.19% active; S. cerevisiae expressing SARS-CoV PLpro, growth rescue; Potency, µM (highest dose often 32.9 µM), inactives show at the top dose activity, positive = growth rescue, hits mostly activators; calls by dose curve; note: 0% is about no effect; nearly all actives have a fitted effect of over 55% in size
# Active calls of the source: *; ? = inconclusive; nt = no result given; [ ] = remark or other dose. Compounds with a hit are over-represented: about 12% of the library has one in this group of screens. Unless noted, calls come from the whole dose curve; as a rule, active = well fitted curve in the direction sought with a large enough effect; inconclusive = small, poorly fitted or top-dose-only effect, or another doubt; inactive = no such curve, though single readings can be large; an effect the other way counts as inactive or inconclusive. Potency is the fitted concentration of half-maximal effect.
SMILES,Sm TGR block,AmpC no deterg,Pf growth 48h,AmpC detergent,Pf growth 96h,SARS PLP yeast
CC(C)CN1CN(Cc2ccco2)CNC1=S,-2.8%,-15.3%,0.4%,1.2%,53.9%,6.2%
Cn1c2ccccc2c2nnc(SCc3nnc(-c4ccccc4)o3)nc21,-0.6%[57.1 µM],-18.9%,9.4%,-6.6%,4.15µM*,0.5%
CC(C)(C)c1ccc(OCCC(=O)Nc2cccc(S(=O)(=O)NC3=NCCCCC3)c2)cc1,3.0%,42.1%,11.7µM*,?,?,-2.3%
CC(NC(=O)C12CC3CC(CC(C3)C1)C2)C(=O)NN=Cc1ccc([N+](=O)[O-])o1 (stereo not drawn),nt,-23.0%,nt,nt,nt,2.4%
CC(C)Cn1c(CNC(=O)c2ccccc2)nc2ccccc21,6.7%,-8.1%,16.4%,1.4%,52.7%,11.2%
CC(C)(O)C1Cc2cc(/C=C/C(=O)O)c(O)cc2O1 (stereo not drawn),0.224µM*,-16.0%,1.8%,3.4%,-3.5%,-0.8%
CCN1CCN(c2nc(-c3ccncc3)nc3ccccc23)CC1,-22.1%,-1.8%,9.28µM*,-11.1%,7.38µM*,1.9%
CCOC(=O)c1[nH]c(C)c(C(=O)NC2CCCCC2)c1C,3.7%,-0.4%,nt,-12.5%,9.28µM*,6.3%
CCOC(=O)/C(C#N)=C1\Nc2ccccc2N=C1N(CC(C)C)CC(C)C,0.3%,5.5%,2.33µM*,11.7%,19.3%,-24.4%
CCOc1ccc(N2C(=O)CSC2=S)cc1,1.7%,-26.1%,-1.7%,-11.9%,13.1µM*,20.7%
COc1ccc(-n2c(C)cc(C(=O)Cn3c(NCCO)nc4ccccc43)c2C)cc1,0.9%,164.9%,0.0%,-13.5%,10.4µM*,5.3%
Cn1c(N)c(C(=O)COC(=O)C2(c3cccc(F)c3)CCCC2)c(=O)n(C)c1=O,-1.6%,102.3%,7.38µM*,-10.7%,13.1µM*,8.0%
Cc1cc(C)cc(NC(=O)CSc2ccc(-c3ccccn3)nn2)c1,0.0%,-5.1%,?,0.9%,?,?
CC(C)c1nnc(NC(=O)c2cccs2)s1,3.5%,-11.3%,217.9%,?,220.3%,-8.5%
COc1ccc(-c2cc(C)no2)cc1S(=O)(=O)Nc1cccc(C(F)(F)F)c1,2.8%,nt,nt,1.8%,nt,nt
CN(C)c1ccc(C(=S)NCc2ccco2)cc1,-15.0%,-19.3%,168.0%,-4.9%,24.8%,-4.2%
Cc1cc(C)c(NC(=O)CSc2ncc(S(=O)(=O)c3ccc(C(C)(C)C)cc3)c(=O)[nH]2)c(C)c1,3.7%,nt,nt,17.3%,nt,nt
O=C(NCC1CCOCC1)c1ccc2nc(Cc3cccc(Cl)c3)oc2c1,-15.4%,-20.3%,38.3%,3.8%,0.0%,-4.1%
O=C(Nc1cc(C(F)(F)F)ccc1-n1cnc2ccccc21)c1ccccc1,-12.3%,-10.2%,-17.7%,-2.6%,0.0%,-9.2%
Cc1ccc(C)c(Nc2cc(C)nc3ncnn23)c1,1.0%,-5.1%,99.7%,-19.5%,?,1.1%
COc1ccc(CNC(=O)C2CCN(S(=O)(=O)c3ccc4c(c3)CC(C)N4C(C)=O)CC2)cc1 (stereo not drawn),-9.4%,27.6%,?,-9.2%,11.7µM*,7.4%
Nc1nc(Cl)nc2c1ncn2[C@@H]1O[C@H](CO)[C@@H](O)[C@H]1O,8.0%,-23.3%,?,?,6.57µM*,-0.2%
Cc1cccc(NC(=O)COC(=O)c2cc(C)n(C3CC3)c2C)c1,-30.2%,14.9%,9.28µM*,-0.9%,?,-7.4%
Cc1nn(-c2ccccc2)c(N)c1N=Nc1ccccc1,0.0%,-11.0%,167.0%,?,1.3%,-71.5%
CS(=O)(=O)Nc1nnc(SCC(=O)N(c2ccccc2)c2ccccc2)s1,-10.9%,-19.6%,-16.8%,?,2.62µM*,-19.0%
SMILES,Sm TGR block,AmpC no deterg,Pf growth 48h,AmpC detergent,Pf growth 96h,SARS PLP yeast
O=[N+]([O-])/C(Cl)=C1\NCCN1Cc1ccc(Cl)nc1,0.0%,0.6%,32.2%,2.3%,40.2%,0.2%
COc1ccc(-c2cc(C)nc3c(-c4ccc(OC)c(OC)c4)c(C)nn23)cc1,2.6%,nt,nt,0.5%,nt,nt
COc1ccc(C(=O)C[n+]2ccc3c(c2)nc(-c2ccccc2)n3C)cc1,5.3%,-15.6%,2.33µM*,-11.3%,32.9%,-15.3%
O=C(c1cccc(Cl)c1)C1CCCN(C(=O)c2ccoc2)C1 (stereo not drawn),-13.9%,3.6%,-8.5%,-1.8%,10.4µM*,-0.5%
CCN(CC)CCCNC(=O)c1sc2nc(-c3ccc(F)cc3)cn2c1C,2.5%,26.1%,nt,0.4%,13.1µM*,0.8%
N#Cc1ccc(CSc2nnc3[nH]c(=O)cc(N)n23)cc1,-27.2%,-22.0%,4.15µM*,-5.0%,-37.6%,0.1%
OC(COc1ccc(Br)cc1)CN1CCN(c2ccccc2)CC1 (stereo not drawn),-1.3%,-12.1%,11.6%,-21.7%,?,9.6%
Cc1ccc(O)c(C(=O)c2cnc3onc(-c4ccc(F)cc4)c3c2)c1,5.3%,-24.9%,3.29µM*,?,2.33µM*,-17.4%
Cc1cccc(Nc2nnc(SC/C(O)=C(\C#N)c3nc4ccccc4[nH]3)s2)c1C,-3.9%,?,?,-9.4%,11.7µM*,2.9%
CC(NS(=O)(=O)c1ccc(OCC(=O)Nc2cccc([N+](=O)[O-])c2)cc1)c1ccccc1 (stereo not drawn),-1.0%,-22.6%,10.4µM*,?,-33.9%,-0.7%
O=C1CN(C(=O)COc2ccc(Cl)c(Cl)c2)c2ccccc2N1,-0.5%,-12.8%,13.1µM*,-12.3%,3.29µM*,-3.8%
C/C(=N\O)c1ccc2c(c1)OCCO2,-3.5%,-2.0%,38.4%,-0.5%,249.8%,-3.4%
CON(C)S(=O)(=O)c1ccc2c(c1)N(Cc1ccc(C)cc1)C(=O)C1CCCN21 (stereo not drawn),-23.9%,-31.3%,?,1.7%,0.828µM*,0.6%
CCOc1ccc2ncc(S(=O)(=O)c3ccccc3)c(N3CCN(c4ccc(OC)cc4)CC3)c2c1,-6.6%,-16.3%,8.28µM*,2.0%,2.94µM*,13.8%
CN(C)c1cccc2c(/C=N/O)ccc(N(C)C)c12,-22.2%,-4.6%[11.4 µM],?,?,-9.8%,-0.2%
COc1ccc(C(CNC(=O)c2oc3ccc(Cl)cc3c2C)N2CCCCC2)cc1 (stereo not drawn),10.5%,3.5%,?,-16.0%,?,0.4%
CCCN1CCN(C(=O)Cn2ncc3c4ccccc4n(Cc4cccc(Cl)c4)c3c2=O)CC1,4.5%,nt,nt,22.5%,nt,nt
CC(=O)Oc1ccc(/C=C(\NC(=O)c2ccco2)C(=O)NCc2ccco2)cc1,4.1%,14.9%,23.9%,0.8%,18.3%,-4.0%
COc1ccc(Cl)cc1NC(=O)CN(C)C(=O)C12CC3CC(CC(Cl)(C3)C1)C2,-0.6%,32.1%,-9.5%,?,?,-11.0%
CCc1ccc(-c2nc(CS(=O)CC(=O)NCc3ccco3)c(C)o2)cc1 (stereo not drawn),39.8µM*,34.9%,9.6%,-12.8%,?,-4.3%
COc1ccc(C(C(=O)NC2CCCCC2)N(C(=O)c2sc(C)nc2C)c2ccc(C(C)=O)cc2)cc1 (stereo not drawn),-18.1%,206.0%,?,-7.7%,9.28µM*,0.1%
COC(=O)c1c(NC(NC(C)=O)C(Cl)(Cl)Cl)sc2c1CCCC2 (stereo not drawn),3.7%,24.4%,?,6.0%,10.4µM*,-15.5%
